Source: PubChem BioAssay
CHRM4 agonist: CHRM4 agonism in calcium assay; activation, % at 3 µM; CHO-K1 hM4/Gqi5, Fluo-8 calcium fluorescence; vehicle 0%, full acetylcholine response 100%; 360,000 compounds, 0.14% hits;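 active means activation above the run mean over all test wells plus 3 SD, cut at about 32% in these data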;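 further: peak over basal fluorescence ratio per well then scaled between controls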
CHRM1 agonist: human M1 muscarinic receptor agonism; P11229; CHO-K1 hM1, Fluo-8 calcium fluorescence, agonist mode; 0% DMSO, 100% acetylcholine EC100; activation, % at 3 µM; 360,000 compounds, 0.33% hits; AID 588814;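 active means activation above the run's mean compound activation plus 3 SD, cut at about 16% in these data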;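 further: peak over basal fluorescence ratio within a 140 s kinetic read after compound addition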
Target sequence (P11229 whole entry, looked up): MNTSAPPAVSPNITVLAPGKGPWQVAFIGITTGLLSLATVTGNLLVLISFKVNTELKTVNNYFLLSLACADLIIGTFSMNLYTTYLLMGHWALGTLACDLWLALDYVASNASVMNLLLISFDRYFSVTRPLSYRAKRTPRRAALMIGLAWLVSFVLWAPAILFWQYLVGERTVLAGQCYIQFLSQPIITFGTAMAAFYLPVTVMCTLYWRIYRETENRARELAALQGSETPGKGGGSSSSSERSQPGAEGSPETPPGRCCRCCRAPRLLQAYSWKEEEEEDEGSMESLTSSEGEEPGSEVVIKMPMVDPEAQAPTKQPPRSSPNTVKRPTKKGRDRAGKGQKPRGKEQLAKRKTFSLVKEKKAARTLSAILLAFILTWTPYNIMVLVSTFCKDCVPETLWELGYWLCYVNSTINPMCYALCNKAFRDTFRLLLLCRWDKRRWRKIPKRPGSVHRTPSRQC
M1 antag: human CHRM1 antagonism | 360,000 compounds, 1.3% hits | P11229 | inhibition, % at 3 µM | AID 588852 | CHO-K1 hM1, Fluo-8 calcium fluorescence, ACh EC80 antagonist;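 active means percent inhibition above its own plate's cutoff, namely the mean of that plate's compound wells plus 3 SD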;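 further: peak over basal fluorescence ratio during 140 s after agonist addition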
M1 PAM: potentiates human M1 receptor response to acetylcholine | CHO-K1 hM1, Fluo-8 calcium fluorescence, ACh EC20; 0% = ACh EC20, 100% = maximal ACh | 360,000 compounds, 0.088% hits | P11229 | activation, % at 3 µM | AID 588819; in the data active means activation above about 19%, passing the limit was not always enough
CHRM4 antagonist: CHRM4 antagonism in calcium assay; P08173; CHO-hM4 cells, ACh EC80, Fluo-8 calcium fluorescence; inhibition, % at 3 µM; 360,000 compounds, 0.73% hits;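 active means inhibition above its plate's cutoff, the mean inhibition of sample wells plus 3 SD, cut at about 27% in these data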
M4 PAM: positive allosteric modulators of human muscarinic M4 receptor; CHO-K1 hM4/Gqi5, Fluo-8 calcium fluorescence, ACh EC20; 0% = ACh EC20, 100% = maximal ACh; activation, % at 3 µM; 360,000 compounds, 0.4% hits;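 active means activation above its plate's cutoff, the mean activation of sample wells plus 3 SD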
Numbers stand for hits. Most compounds without a hit are left out; they make up all but 2.2% or so of the library.

What do the screens show for `O=c1[nH]cnc(CN2CCCCC2)c1O`?
CHRM4 agonist: inactive; CHRM1 agonist: inactive; M1 antag: inactive; M1 PAM: inactive; CHRM4 antagonist: inactive; M4 PAM: inactive

Results for OCC1OC(n2cnc3c(SCc4ccccc4)ncnc32)C(O)C1O (configuration not stated) ?
CHRM4 agonist: inactive; CHRM1 agonist: inactive; M1 antag: inactive; M1 PAM: inactive; CHRM4 antagonist: inactive; M4 PAM: inactive

Results for CC(=O)c1cccc2c(O)c(C3=Nc4ccccc4C3=O)[nH]c12 ?
CHRM4 agonist: inactive; CHRM1 agonist: inactive; M1 antag: inactive; M1 PAM: inactive; CHRM4 antagonist: inactive; M4 PAM: 25.4

How did CC(C)C(C(=O)N1CCN(Cc2ccccc2)CC1)c1ccccc1 (configuration not stated) do in these assays?
CHRM4 agonist: inactive; CHRM1 agonist: inactive; M1 antag: 89; M1 PAM: inactive; CHRM4 antagonist: inactive; M4 PAM: inactive

How did O=C(CSc1n[nH]c(=O)n1C1CC1)Nc1cc(Cl)ccc1Oc1ccccc1 do in these assays?
CHRM4 agonist: inactive; CHRM1 agonist: inactive; M1 antag: 46; M1 PAM: inactive; CHRM4 antagonist: 47; M4 PAM: inactive

Results for COc1cccc(NC(=O)Nc2nc(-c3ccc(OC)c(OC)c3)cs2)c1 ?
CHRM4 agonist: inactive; CHRM1 agonist: inactive; M1 antag: 31; M1 PAM: inactive; CHRM4 antagonist: inactive; M4 PAM: inactive

Results for NC(Cc1ccc(C(F)(F)F)cc1)c1csc(NC(=O)NCCc2ccccc2)n1 (configuration not stated) ?
CHRM4 agonist: 39.3; CHRM1 agonist: inactive; M1 antag: inactive; M1 PAM: inactive; CHRM4 antagonist: 41.3; M4 PAM: inactive

How did COC1OC(COCc2ccccc2)C(N)C(OCc2ccccc2)C1OCc1ccccc1 (configuration not stated) do in these assays?
CHRM4 agonist: inactive; CHRM1 agonist: inactive; M1 antag: 41.7; M1 PAM: inactive; CHRM4 antagonist: inactive; M4 PAM: inactive

How did OC[C@@H]1CN(Cc2ccc(-c3ccccc3)cc2)C[C@H](n2cnc3c(NC4CCC4)ncnc32)O1 do in these assays?
CHRM4 agonist: inactive; CHRM1 agonist: inactive; M1 antag: 34; M1 PAM: inactive; CHRM4 antagonist: 28; M4 PAM: inactive

What do the screens show for `O=c1cc(CN2CCN(Cc3ccccc3)CC2)c2cc(Cl)ccc2o1`?
CHRM4 agonist: inactive; CHRM1 agonist: inactive; M1 antag: inactive; M1 PAM: inactive; CHRM4 antagonist: inactive; M4 PAM: inactive

Results for CCCN1C2CCCC1CC(NC(=O)c1cccc(Cl)c1)C2 (configuration not stated) ?
CHRM4 agonist: inactive; CHRM1 agonist: inactive; M1 antag: inactive; M1 PAM: inactive; CHRM4 antagonist: inactive; M4 PAM: inactive

What do the screens show for `CC1Cc2ccccc2N1S(=O)(=O)c1cccc(C(=O)N2CCN(c3ncccn3)CC2)c1` (configuration not stated)?
CHRM4 agonist: inactive; CHRM1 agonist: inactive; M1 antag: inactive; M1 PAM: inactive; CHRM4 antagonist: inactive; M4 PAM: inactive

Results for CC(C)CCNc1nnnc2c1sc1nc(N3CCOCC3)c3c(c12)CC(C)(C)SC3 ?
CHRM4 agonist: inactive; CHRM1 agonist: inactive; M1 antag: inactive; M1 PAM: inactive; CHRM4 antagonist: inactive; M4 PAM: inactive

Results for O=C(C1CCCCC1)N1C[C@@H](O)[C@H](n2cc(C3CC3)nn2)C[C@@H]1c1ccc(Cl)cc1 ?
CHRM4 agonist: inactive; CHRM1 agonist: inactive; M1 antag: inactive; M1 PAM: inactive; CHRM4 antagonist: inactive; M4 PAM: inactive

Results for COc1cc(/C=N/NC(=O)/C(=C/c2ccccc2)CCO)ccc1O ?
CHRM4 agonist: inactive; CHRM1 agonist: inactive; M1 antag: inactive; M1 PAM: inactive; CHRM4 antagonist: inactive; M4 PAM: inactive

How did COc1cccc2c1oc1c(SCc3nc4ccccc4[nH]3)nc(C)nc12 do in these assays?
CHRM4 agonist: inactive; CHRM1 agonist: inactive; M1 antag: inactive; M1 PAM: inactive; CHRM4 antagonist: inactive; M4 PAM: inactive

How did C/C(=N\NC(=O)COc1ccc(C)cc1C(C)C)c1ccc(-n2ccnc2)cc1 do in these assays?
CHRM4 agonist: inactive; CHRM1 agonist: inactive; M1 antag: inactive; M1 PAM: inactive; CHRM4 antagonist: 48; M4 PAM: inactive

Results for Cn1c(CNC(=O)C2CCCCC2)cc2cc(Cl)ccc21 ?
CHRM4 agonist: inactive; CHRM1 agonist: inactive; M1 antag: inactive; M1 PAM: inactive; CHRM4 antagonist: inactive; M4 PAM: 17

What do the screens show for `COc1ccc(CN2C[C@@H](CO)O[C@@H](n3cnc4c(N5CCN(CCO)CC5)ncnc43)C2)cc1`?
CHRM4 agonist: inactive; CHRM1 agonist: inactive; M1 antag: inactive; M1 PAM: inactive; CHRM4 antagonist: inactive; M4 PAM: inactive

What do the screens show for `CCN(CC)c1ccc(C(=O)NNC(=O)Cn2c(=O)cnc3ccccc32)cc1`?
CHRM4 agonist: inactive; CHRM1 agonist: inactive; M1 antag: inactive; M1 PAM: inactive; CHRM4 antagonist: inactive; M4 PAM: inactive

How did CN(CCCN1CCCCC1)C(=O)c1cc(COc2ccc(F)cc2F)on1 do in these assays?
CHRM4 agonist: inactive; CHRM1 agonist: inactive; M1 antag: 38.4; M1 PAM: inactive; CHRM4 antagonist: 35.8; M4 PAM: inactive

Results for CC(CCCN1CCCC1)Nc1ccnc2cc(Cl)ccc12 (configuration not stated) ?
CHRM4 agonist: inactive; CHRM1 agonist: inactive; M1 antag: 58; M1 PAM: inactive; CHRM4 antagonist: inactive; M4 PAM: inactive

Results for Cc1nc2sc(C(=O)c3ccccc3)c(N)c2c(C)c1C ?
CHRM4 agonist: 69; CHRM1 agonist: inactive; M1 antag: inactive; M1 PAM: inactive; CHRM4 antagonist: 67; M4 PAM: inactive

How did CC(N)=Nc1ccc([N+](=O)[O-])cc1 do in these assays?
CHRM4 agonist: inactive; CHRM1 agonist: inactive; M1 antag: inactive; M1 PAM: inactive; CHRM4 antagonist: inactive; M4 PAM: inactive

Results for O=C(O)CC1(CC(=O)Nc2ccc(Oc3cccc(C(F)(F)F)c3)nc2)CCCC1 ?
CHRM4 agonist: inactive; CHRM1 agonist: inactive; M1 antag: inactive; M1 PAM: inactive; CHRM4 antagonist: inactive; M4 PAM: inactive

Results for CCCCCCCCCCOC(=O)Cn1c(COc2ccccc2C)[n+](C)c2ccccc21 ?
CHRM4 agonist: inactive; CHRM1 agonist: inactive; M1 antag: 86.3; M1 PAM: inactive; CHRM4 antagonist: 91.8; M4 PAM: inactive

What do the screens show for `c1ccc(CN2CCN(C3=Nc4cccc5cccc3c45)CC2)cc1`?
CHRM4 agonist: inactive; CHRM1 agonist: inactive; M1 antag: inactive; M1 PAM: inactive; CHRM4 antagonist: inactive; M4 PAM: inactive

Results for O=c1c2c(nc3n1CCCCC3)-c1ccccc1CC21CCCC1 ?
CHRM4 agonist: inactive; CHRM1 agonist: inactive; M1 antag: 30.9; M1 PAM: inactive; CHRM4 antagonist: inactive; M4 PAM: inactive

Results for COc1ccc(-c2cc(=O)oc3cc(OCC(=O)NCC(O)c4ccccc4)ccc23)cc1 (configuration not stated) ?
CHRM4 agonist: inactive; CHRM1 agonist: inactive; M1 antag: inactive; M1 PAM: inactive; CHRM4 antagonist: inactive; M4 PAM: inactive
